Measured values reported in the supplement of paper PMC11732987, “Enantioselective OTUD7B fragment discovery through chemoproteomics screening and high-throughput optimisation” (Communications Chemistry, 2025).

Experiments:
Test in all cases: log2 ratio of Biotin-Ahx-Ub-VS probe labelling (fragment/DMSO); higher = less target engagement (more negative = stronger competition), active = hit call of the paper (q ≤ 0.05, log2 ratio ≤ -1)
Conditions in all cases: compound concentration: 200 uM; treatment time: 3 h
USP42 = biological target: T1, USP42 (UniProt Q9H9J4)
T1 sequence (whole entry): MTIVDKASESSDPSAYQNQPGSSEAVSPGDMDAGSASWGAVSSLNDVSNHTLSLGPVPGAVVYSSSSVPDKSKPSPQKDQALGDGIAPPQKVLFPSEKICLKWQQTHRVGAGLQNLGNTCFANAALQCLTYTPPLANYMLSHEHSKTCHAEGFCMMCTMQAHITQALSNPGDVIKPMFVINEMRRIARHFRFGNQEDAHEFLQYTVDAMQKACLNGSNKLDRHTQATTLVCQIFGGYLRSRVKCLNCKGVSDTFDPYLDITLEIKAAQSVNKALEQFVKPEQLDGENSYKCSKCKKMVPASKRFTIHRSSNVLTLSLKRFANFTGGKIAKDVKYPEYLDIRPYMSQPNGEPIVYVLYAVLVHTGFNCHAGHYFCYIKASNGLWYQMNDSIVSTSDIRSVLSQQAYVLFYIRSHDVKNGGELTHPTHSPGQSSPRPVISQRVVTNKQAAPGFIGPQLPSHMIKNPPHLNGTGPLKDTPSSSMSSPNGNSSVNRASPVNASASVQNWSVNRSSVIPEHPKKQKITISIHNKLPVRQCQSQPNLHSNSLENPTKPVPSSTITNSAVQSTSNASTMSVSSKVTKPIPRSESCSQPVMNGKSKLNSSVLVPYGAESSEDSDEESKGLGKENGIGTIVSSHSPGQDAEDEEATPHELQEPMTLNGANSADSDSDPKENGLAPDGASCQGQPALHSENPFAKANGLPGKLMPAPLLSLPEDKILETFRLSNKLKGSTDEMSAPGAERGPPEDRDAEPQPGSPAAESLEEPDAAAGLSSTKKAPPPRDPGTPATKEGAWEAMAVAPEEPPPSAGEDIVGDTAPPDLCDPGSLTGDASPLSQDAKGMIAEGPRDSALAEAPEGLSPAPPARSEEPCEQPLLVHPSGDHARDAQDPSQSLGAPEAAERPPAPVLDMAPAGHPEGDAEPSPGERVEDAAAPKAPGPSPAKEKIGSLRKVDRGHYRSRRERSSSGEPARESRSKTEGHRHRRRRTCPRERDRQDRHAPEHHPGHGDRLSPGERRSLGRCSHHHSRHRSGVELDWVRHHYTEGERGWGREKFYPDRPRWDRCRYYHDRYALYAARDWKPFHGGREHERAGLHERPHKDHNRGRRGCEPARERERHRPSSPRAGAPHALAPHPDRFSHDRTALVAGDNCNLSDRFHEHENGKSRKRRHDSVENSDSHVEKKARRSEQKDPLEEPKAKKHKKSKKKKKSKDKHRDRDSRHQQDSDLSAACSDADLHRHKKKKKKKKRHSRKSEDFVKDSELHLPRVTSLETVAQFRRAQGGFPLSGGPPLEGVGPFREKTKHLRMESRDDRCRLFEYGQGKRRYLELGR
In short: (§1)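 HEK293T lysate (495 µg per sample, in Tris/CHAPS/IGEPAL buffer with protease inhibitors) was treated in triplicate with fragment at 200 µM or with DMSO for 3 h. It was then treated with Biotin-Ahx-Ub-VS (0.5 µM final) for 1 h. Labelled DUBs were NeutrAvidin-enriched, digested with LysC and trypsin, and run by diaPASEF LC-MS/MS. Spectronaut label-free quantities were global-median-normalised. Values are average log2 ratios fragment/DMSO by unpaired t-test, using proteins with ≥2 unique peptides.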

USP46 = USP46 (UniProt P62068)
In short: as §1

USP47 = biological target: T2, USP47 (UniProt Q96K76)
T2 sequence (whole entry): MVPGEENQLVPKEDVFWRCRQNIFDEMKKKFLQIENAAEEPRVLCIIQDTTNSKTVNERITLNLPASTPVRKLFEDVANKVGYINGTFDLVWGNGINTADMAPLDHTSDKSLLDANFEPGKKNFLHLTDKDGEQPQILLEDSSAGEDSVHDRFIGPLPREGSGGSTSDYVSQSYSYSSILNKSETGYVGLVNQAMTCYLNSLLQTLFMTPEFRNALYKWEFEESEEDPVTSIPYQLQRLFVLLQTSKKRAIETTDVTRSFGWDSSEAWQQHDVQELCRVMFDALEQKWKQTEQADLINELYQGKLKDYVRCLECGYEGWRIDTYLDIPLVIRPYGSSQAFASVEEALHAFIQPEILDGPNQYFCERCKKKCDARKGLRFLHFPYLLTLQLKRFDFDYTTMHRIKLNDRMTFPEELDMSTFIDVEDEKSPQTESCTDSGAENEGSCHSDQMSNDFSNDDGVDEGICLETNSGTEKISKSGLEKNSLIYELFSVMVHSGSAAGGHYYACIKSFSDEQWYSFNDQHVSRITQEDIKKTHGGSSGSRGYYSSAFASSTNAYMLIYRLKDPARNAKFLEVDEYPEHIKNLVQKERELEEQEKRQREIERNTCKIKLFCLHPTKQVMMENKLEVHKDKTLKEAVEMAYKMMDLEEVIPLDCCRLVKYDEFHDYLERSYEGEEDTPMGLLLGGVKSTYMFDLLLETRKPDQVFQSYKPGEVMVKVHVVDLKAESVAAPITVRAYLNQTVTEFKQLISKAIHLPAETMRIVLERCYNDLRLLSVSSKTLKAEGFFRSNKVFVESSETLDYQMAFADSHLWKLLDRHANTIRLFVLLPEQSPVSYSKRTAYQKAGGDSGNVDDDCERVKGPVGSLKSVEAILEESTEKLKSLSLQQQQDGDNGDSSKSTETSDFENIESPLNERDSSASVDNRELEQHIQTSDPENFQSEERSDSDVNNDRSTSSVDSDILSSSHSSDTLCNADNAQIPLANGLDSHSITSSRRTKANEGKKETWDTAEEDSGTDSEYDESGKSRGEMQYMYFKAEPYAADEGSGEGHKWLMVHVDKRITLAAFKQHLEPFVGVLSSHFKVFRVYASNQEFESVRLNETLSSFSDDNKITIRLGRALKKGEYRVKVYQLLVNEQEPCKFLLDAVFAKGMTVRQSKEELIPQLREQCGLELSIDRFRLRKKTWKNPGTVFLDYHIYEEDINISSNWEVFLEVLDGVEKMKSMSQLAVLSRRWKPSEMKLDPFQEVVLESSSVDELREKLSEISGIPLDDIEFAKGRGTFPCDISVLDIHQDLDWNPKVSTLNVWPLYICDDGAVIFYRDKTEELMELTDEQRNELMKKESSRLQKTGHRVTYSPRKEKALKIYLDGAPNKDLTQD
In short: as §1

USP48 = biological target: T3, USP48 (UniProt Q86UV5)
T3 sequence (whole entry): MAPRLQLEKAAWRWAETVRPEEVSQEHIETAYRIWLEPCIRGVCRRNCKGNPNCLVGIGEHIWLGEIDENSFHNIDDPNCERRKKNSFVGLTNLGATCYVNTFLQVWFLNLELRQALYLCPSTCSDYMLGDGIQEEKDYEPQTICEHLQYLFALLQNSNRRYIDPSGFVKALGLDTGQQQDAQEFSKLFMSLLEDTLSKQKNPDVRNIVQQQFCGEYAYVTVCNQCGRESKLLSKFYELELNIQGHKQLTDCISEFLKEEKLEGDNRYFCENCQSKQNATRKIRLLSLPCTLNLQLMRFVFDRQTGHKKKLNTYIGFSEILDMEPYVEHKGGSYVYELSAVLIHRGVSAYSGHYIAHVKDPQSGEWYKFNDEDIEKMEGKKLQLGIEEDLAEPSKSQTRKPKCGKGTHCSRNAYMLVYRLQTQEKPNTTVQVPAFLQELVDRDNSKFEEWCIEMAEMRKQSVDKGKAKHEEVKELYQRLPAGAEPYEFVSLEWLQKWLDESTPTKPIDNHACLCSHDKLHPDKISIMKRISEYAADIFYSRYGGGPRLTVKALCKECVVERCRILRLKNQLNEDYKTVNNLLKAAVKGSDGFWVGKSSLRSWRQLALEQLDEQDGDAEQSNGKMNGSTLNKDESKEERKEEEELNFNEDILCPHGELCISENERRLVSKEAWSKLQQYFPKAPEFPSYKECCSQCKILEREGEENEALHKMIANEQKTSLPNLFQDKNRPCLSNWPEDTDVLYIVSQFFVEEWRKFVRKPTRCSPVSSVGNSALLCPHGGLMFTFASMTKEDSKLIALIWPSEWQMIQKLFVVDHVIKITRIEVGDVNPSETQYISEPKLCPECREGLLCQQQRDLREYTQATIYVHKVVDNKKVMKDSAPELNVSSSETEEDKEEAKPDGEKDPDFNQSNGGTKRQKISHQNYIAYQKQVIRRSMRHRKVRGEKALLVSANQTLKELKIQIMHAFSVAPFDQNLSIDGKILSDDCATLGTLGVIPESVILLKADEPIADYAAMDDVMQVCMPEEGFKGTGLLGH
In short: as §1

USP5 = biological target: T4, USP5 (UniProt P45974)
T4 sequence (whole entry): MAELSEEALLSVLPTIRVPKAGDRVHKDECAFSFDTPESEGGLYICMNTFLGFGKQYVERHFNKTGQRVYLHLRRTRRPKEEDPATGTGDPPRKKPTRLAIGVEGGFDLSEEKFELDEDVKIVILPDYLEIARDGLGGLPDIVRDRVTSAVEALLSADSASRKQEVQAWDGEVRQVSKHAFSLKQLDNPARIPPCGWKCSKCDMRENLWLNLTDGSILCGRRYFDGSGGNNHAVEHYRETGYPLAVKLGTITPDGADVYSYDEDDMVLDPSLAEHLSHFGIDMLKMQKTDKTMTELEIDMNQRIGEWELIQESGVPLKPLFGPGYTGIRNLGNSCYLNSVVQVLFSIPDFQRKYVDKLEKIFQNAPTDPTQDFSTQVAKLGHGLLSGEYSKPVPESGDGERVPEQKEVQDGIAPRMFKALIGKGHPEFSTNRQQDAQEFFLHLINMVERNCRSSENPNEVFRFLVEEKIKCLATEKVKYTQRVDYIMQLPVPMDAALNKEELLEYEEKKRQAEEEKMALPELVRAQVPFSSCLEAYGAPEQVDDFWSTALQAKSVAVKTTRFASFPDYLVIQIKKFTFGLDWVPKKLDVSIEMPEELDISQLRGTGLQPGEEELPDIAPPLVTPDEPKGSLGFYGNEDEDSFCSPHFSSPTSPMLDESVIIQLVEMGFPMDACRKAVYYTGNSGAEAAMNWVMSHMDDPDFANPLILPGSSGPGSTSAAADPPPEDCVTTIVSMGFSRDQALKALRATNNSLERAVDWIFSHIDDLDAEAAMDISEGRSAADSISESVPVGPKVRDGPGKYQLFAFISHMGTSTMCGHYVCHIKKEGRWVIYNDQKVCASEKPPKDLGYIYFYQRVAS
In short: as §1

USP54 = USP54 (UniProt Q70EL1)
In short: as §1

USP7 = USP7 (UniProt Q93009)
In short: as §1

USP8 = biological target: T5, USP8 (UniProt P40818)
T5 sequence (whole entry): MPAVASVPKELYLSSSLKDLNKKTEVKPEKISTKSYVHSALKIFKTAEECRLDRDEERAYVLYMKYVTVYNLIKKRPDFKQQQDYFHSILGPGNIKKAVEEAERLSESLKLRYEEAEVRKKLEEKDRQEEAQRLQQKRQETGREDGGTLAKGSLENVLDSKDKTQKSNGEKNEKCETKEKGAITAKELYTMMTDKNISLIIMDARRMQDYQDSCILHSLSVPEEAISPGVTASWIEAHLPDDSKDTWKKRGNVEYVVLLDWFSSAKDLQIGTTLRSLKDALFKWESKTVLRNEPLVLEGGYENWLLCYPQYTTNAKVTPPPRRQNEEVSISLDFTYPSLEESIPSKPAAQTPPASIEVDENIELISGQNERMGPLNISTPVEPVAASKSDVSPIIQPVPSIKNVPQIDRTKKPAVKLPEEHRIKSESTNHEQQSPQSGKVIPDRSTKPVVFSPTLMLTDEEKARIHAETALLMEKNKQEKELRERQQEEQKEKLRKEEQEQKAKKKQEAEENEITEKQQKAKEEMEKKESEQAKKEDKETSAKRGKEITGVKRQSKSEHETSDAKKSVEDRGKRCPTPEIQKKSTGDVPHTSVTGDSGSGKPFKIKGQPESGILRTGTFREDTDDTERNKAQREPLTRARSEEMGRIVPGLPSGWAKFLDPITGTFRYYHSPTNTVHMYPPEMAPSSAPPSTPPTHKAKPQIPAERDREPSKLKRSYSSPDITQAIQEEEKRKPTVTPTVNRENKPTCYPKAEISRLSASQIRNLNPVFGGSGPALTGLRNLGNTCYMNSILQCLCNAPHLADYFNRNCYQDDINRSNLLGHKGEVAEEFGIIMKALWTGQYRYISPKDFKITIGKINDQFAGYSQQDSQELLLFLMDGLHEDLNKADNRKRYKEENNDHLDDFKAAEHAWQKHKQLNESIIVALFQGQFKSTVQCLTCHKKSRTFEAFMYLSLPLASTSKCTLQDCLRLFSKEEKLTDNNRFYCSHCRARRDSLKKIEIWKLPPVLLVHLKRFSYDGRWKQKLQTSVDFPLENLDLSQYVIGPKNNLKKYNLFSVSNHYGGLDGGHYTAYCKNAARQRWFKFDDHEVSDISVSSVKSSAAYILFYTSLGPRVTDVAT
In short: as §1

Measured: log2 ratio of Biotin-Ahx-Ub-VS probe labelling

Sequence of USP7 (Q93009 whole entry, looked up): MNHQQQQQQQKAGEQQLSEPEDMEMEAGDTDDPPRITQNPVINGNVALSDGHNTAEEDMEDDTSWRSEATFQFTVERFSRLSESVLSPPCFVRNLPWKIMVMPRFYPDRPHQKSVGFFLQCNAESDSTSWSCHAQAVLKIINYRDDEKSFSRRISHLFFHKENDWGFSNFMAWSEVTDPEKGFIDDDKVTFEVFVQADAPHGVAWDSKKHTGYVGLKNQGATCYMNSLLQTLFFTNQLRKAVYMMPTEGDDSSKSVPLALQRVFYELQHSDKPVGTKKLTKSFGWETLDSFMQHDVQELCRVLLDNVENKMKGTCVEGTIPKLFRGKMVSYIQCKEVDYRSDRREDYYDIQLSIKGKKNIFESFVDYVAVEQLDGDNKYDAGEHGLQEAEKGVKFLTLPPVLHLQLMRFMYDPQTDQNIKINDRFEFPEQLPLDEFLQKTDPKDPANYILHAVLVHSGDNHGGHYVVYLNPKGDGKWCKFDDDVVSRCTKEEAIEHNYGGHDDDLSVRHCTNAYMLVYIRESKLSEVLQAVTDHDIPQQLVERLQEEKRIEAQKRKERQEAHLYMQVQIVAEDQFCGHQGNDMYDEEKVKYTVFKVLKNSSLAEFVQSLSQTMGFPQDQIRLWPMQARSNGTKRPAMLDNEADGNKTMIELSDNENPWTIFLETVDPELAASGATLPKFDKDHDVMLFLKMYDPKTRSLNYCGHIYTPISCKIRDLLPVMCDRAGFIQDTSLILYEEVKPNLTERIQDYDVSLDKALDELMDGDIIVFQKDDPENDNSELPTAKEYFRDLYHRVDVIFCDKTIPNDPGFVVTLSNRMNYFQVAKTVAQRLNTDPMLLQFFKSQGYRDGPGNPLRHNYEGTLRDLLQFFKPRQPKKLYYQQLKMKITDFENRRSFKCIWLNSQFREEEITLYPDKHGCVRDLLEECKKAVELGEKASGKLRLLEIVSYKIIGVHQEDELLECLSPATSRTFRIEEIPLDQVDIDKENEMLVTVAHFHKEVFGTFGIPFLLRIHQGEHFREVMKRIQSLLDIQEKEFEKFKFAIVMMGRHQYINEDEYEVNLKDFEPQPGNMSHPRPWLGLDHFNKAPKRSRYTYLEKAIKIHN
Sequence of USP46 (P62068 whole entry): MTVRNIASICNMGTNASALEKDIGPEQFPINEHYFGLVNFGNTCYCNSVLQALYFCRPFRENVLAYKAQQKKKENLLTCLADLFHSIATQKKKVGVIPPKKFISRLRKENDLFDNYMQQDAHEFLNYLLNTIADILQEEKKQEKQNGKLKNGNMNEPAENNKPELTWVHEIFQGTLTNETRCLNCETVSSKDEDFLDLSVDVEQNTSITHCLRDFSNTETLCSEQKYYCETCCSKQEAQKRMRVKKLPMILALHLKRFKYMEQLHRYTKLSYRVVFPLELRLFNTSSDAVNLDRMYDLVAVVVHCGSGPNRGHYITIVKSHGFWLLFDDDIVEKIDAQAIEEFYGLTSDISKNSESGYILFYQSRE
Sequence of USP54 (Q70EL1 whole entry): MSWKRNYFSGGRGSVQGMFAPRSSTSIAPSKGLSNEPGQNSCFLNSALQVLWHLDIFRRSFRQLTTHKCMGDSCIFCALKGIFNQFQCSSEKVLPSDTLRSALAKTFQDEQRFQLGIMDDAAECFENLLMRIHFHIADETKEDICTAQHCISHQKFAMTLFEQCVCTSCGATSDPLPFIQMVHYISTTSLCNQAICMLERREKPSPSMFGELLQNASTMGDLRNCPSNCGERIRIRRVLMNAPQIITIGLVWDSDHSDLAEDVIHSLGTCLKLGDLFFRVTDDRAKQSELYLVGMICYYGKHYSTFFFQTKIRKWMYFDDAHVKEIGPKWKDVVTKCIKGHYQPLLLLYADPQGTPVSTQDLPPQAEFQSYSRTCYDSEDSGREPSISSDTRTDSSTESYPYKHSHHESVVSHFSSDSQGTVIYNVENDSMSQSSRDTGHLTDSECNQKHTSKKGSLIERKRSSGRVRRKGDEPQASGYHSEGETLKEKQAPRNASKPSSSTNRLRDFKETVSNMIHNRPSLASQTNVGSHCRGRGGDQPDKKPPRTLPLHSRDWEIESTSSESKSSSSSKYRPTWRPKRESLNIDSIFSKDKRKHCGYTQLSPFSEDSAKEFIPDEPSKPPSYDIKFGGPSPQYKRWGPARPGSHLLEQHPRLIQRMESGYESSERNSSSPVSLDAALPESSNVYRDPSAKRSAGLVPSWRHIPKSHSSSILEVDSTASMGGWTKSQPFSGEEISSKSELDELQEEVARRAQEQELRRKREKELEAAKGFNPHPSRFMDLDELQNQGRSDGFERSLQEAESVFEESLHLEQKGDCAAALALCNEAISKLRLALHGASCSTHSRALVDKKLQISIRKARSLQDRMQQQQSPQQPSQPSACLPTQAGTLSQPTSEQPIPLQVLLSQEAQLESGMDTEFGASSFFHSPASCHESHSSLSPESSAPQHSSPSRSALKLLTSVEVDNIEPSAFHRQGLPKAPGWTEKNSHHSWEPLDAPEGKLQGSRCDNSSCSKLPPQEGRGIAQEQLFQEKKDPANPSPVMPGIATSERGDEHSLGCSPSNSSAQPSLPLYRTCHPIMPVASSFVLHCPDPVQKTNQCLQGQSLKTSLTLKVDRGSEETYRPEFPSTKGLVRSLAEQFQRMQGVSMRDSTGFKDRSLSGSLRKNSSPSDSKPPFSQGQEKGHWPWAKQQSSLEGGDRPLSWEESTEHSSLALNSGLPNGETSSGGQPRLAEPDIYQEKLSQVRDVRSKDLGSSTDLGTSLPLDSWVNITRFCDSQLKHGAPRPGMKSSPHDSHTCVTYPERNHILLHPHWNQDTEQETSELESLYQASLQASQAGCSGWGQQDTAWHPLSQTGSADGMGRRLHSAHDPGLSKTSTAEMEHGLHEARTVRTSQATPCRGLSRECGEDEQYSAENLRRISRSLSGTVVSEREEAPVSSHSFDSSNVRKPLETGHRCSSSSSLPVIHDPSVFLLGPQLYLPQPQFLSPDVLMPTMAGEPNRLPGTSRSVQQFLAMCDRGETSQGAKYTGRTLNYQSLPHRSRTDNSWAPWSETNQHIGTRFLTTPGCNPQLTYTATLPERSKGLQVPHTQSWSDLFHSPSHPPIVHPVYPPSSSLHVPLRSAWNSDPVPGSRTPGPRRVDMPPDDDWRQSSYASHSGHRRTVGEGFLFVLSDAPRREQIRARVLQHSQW

O=C(CCl)N1CCC(C(=O)N2CCCCCC2)CC1
inactive: USP42 0.671 | USP46 -0.142 | USP47 -0.239 | USP48 -0.0351 | USP5 0.0959 | USP54 0.452 | USP7 -0.714 | USP8 -0.0368
